From PubChem BioAssay (EPA / NIEHS)
Active and inactive are the calls of the source. How the source made its calls: active means hit-call score of the fitted dose curve at least 0.9, where 1 is the maximum; inactive means score below 0.9.

read-out: E-selectin (Homo sapiens) (UniProt P16581); assay: BSK_SAg_Eselectin: BioMAP Diversity Plus: SAg Assay for Eselectin Biomarker Activity (AID 2283091); conditions: primary human HUVEC with PBMC; actives raise or lower the signal
Experimental: BSK_SAg is a cell-based, multiplexed-readout assay that uses umbilical vein endothelium and peripheral blood mononuclear cells, a human vascular primary cell co-culture, with measurements taken at 24 hours after chemical dosing in a 96-well plate.BSK_SAg_Eselectin is an assay component measured in the BSK_SAg assay. It measures E-selectin antibody related to regulation of gene expression using ELISA technology.Data from the assay component BSK_SAg_Eselectin was analyzed into 1 assay endpoint. This assay endpoint, BSK_SAg_Eselectin, was analyzed with bidirectional fitting relative to DMSO as the negative control and baseline of activity. Using a type of binding reporter, gain or loss-of-signal activity can be used to understand changes in the signaling as they relate to the gene SELE. Furthermore, this assay endpoint can be referred to as a primary readout, because this assay has produced multiple assay endpoints where this one serves a signaling function. To generalize the intended target to other relatable targets, this assay endpoint is annotated to the cell adhesion molecules intended target family, where the subfamily is selectins.
The levels of cell surface (or secreted, indicated by the prefix "s") biomarker endpoints were measured by ELISA. Overt cytotoxicity to cells in confluent adherent cultures (all systems other than the BT system) was assessed by measuring total protein levels using sulforhodamine B (SRB) staining in parallel cultures at the time of biomarker measurements, indicated as SRB endpoints. For proliferation assays for adherent cell types, individual cell types are cultured at sub-confluence and relative cell numbers quantified by SRB staining at time points optimized for each system (48 h: 3C and CASM3C systems; 72 h: BT and HDF3CGF systems; 96 h: SAg system). SRB was performed by staining cells with 0.1% SRB after fixation with 10% TCA and reading wells at 560 nm.Viability and proliferation of PBMC (T cells) was quantified by Alamar Blue reduction for the SAg and BT systems. For PBMC viability (referred to as PBMC Cytotoxicity within the assay endpoint names), cells were plated (75,000/well in a 96-well plate) and then chemical samples added for 1 h before addition of activators, SEB and TSST-1 (20 ng/mL final concentration each). Cells were incubated for 90 h. Then, Alamar Blue (20 uL/well) (Invitrogen, Cat DAL1100) was added for 6 h, and the plates were read with a fluorescence microplate reader at 546/580 nm (excitation/emission). For PBMC proliferation, cells were plated and activated as above but incubated for only 16 h prior to addition of Alamar Blue. Plates were read after 6 h.

E-selectin (Homo sapiens), sequence (P16581 whole entry, looked up): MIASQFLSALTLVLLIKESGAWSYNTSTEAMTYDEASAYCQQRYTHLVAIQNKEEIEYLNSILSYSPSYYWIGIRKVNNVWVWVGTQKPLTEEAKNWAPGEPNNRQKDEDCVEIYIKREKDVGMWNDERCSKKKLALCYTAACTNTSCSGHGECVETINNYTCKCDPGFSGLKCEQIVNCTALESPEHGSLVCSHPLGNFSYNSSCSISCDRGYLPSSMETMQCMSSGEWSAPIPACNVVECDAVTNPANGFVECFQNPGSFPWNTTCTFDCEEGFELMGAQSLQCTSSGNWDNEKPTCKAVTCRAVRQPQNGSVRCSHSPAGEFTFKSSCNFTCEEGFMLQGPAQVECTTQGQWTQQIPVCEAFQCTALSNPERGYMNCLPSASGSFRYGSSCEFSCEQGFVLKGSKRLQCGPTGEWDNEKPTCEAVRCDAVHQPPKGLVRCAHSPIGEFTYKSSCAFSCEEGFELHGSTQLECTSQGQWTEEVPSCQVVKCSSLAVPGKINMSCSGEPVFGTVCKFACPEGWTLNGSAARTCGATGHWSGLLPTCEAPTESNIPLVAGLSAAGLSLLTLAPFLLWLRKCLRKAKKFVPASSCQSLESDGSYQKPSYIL

Structure (SMILES) | outcome | AC50
COc1cc(S(=O)(=O)O)c(C)cc1N=Nc1c(O)ccc2cc(S(=O)(=O)O)ccc12 | inactive | –
C[C@]12C=CC(=O)C=C1CC[C@@H]1[C@@H]2C(=O)C[C@@]2(C)[C@H]1CC[C@]2(O)C(=O)CO | inactive | –
CC(C)c1ccc(C(=O)N=C(N)N)cc1S(C)(=O)=O | inactive | –
Nc1ccc2c(c1)C(=O)c1ccccc1C2=O | inactive | –
NC(=O)Cn1c(=O)cc(CCN2CCN(c3nccc4sccc34)CC2)c2ccc(F)cc21 | inactive | –
CC(=O)Oc1ccccc1C(=O)O | inactive | –
CC(=O)C(C)=CC1C(C)=CCCC1(C)C (stereo not given) | inactive | –
CCOC(=O)C(C)(C)Oc1ccc(Cl)cc1 | inactive | –
COC(=O)c1ccc(O)cc1 | inactive | –
CCCCCCCCCCCCCCCC | inactive | –
Cc1cccc([N+](=O)[O-])c1C | inactive | –
COc1ccc2c(c1)c(CC(=O)O)c(C)n2C(=O)c1ccc(Cl)cc1 | inactive | –
CC(=O)OCCOCCOCCOC(C)=O | inactive | –
COc1cc(C=O)ccc1O | inactive | –
CCc1c(C(=O)NN2CCCCC2)nn(-c2ccc(Cl)cc2Cl)c1-c1ccc(Br)cc1 | – | 12.3 µM (active)
CCCCCCCCCCO | inactive | –
CCCCCCCCCCCCCO | – | 36.4 µM (active)
COc1cc(-c2nc(NC(=O)c3cc4cc(C)cc(C)c4n3CC(=O)O)sc2CCC2CCCCC2)c(OC)cc1Cl | – | 5.48 µM (active)
FC(F)(F)C(F)(F)C(F)(F)C(F)(F)C(F)(F)C(F)(F)CCI | inactive | –
Cc1cccc(Nc2cc(Cl)nc(SCC(=O)O)n2)c1C | inactive | –

Structure (SMILES) | outcome | AC50
Cc1ccc(N(C)C)cc1 | inactive | –
CC1(C)NC(=O)NC1=O | inactive | –
CCCCCCOCCO | inactive | –
Cc1ccc(C(C)C)c(O)c1 | inactive | –
Nc1ccccc1N | inactive | –
CCCCCCC(=O)OCC | inactive | –
C1CCC(SSC2CCCCC2)CC1 | – | 32.7 µM (active)
O=c1c(O)c(-c2ccc(O)c(O)c2)oc2cc(O)cc(O)c12 | inactive | –
Cc1cc(=O)[nH]c(=S)[nH]1 | inactive | –
Cc1ccccc1Cl | inactive | –
Cc1oc(-c2ccccc2)nc1CCOc1cccc2c1ccn2CCC(=O)O | inactive | –
Oc1ccc2ccccc2c1N=Nc1ccccc1 | – | 4.27 µM (active)
NCCO | inactive | –
COc1ccc(C)cc1N | inactive | –
CCCCCCCCCCCCCCCCCC(=O)O | inactive | –
NCC1(Cc2noc(=O)[nH]2)CCCCC1 | inactive | –
O=C(OCCCCCOC(=O)c1ccccc1)c1ccccc1 | inactive | –
CC(C)(C)c1cc(O)c(C(C)(C)C)cc1O | – | 7.31 µM (active)
Nc1nc(N)c2nc(CNc3ccc(C(=O)N[C@@H](CCC(=O)O)C(=O)O)cc3)cnc2n1 | inactive | –
O=[N+]([O-])C(CO)(CO)CO | inactive | –
